Residues, ends and D or L forms follow the SMILES beside them. *: point of attachment. Cbz = O=C(OCc1ccccc1)*; CH2F = FC*
Legend:
Conditions in all cases: Compound concentration 20.0 uM
[1] = target: Tyrosine-protein kinase ABL1 (Homo sapiens) (UniProt P00519)
[2] = target: Bromodomain-containing protein 4 (Homo sapiens) (UniProt O60885)
[3] = target: Cyclin-dependent kinase 2 (Homo sapiens) (UniProt P24941)
[4] = target: Casein kinase I isoform delta (Homo sapiens) (UniProt P48730)
[5] = target: Glycogen synthase kinase-3 beta (Homo sapiens) (UniProt P49841)
Chain of Glycogen synthase kinase-3 beta (Homo sapiens) (P49841 whole entry, looked up): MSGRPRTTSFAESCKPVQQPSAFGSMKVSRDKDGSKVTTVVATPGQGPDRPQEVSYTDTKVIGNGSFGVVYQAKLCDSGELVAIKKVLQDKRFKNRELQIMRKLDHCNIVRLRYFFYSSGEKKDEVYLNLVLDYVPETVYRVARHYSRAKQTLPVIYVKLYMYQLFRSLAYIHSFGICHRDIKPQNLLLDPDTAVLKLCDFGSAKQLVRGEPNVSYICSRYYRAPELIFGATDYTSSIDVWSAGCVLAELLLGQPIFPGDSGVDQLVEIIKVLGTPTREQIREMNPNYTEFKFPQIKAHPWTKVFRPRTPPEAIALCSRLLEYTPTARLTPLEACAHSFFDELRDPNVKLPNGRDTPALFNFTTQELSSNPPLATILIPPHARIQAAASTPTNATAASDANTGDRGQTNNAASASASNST

[6] = target: Mitogen-activated protein kinase 1 (Homo sapiens) (UniProt P28482)
Chain of Mitogen-activated protein kinase 1 (Homo sapiens) (P28482 whole entry): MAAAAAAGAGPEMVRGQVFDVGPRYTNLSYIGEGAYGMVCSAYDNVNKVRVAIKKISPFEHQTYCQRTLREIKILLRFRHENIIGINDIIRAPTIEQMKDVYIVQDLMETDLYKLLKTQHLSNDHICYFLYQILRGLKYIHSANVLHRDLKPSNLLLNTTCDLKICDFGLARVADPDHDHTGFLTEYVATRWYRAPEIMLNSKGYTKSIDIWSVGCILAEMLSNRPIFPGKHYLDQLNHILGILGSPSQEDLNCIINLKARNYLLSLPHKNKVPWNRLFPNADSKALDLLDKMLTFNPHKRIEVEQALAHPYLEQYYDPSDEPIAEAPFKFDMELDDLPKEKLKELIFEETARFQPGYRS

[7] = target: T1, Aurora kinase A (Homo sapiens) (UniProt O14965)
T1 sequence (whole entry): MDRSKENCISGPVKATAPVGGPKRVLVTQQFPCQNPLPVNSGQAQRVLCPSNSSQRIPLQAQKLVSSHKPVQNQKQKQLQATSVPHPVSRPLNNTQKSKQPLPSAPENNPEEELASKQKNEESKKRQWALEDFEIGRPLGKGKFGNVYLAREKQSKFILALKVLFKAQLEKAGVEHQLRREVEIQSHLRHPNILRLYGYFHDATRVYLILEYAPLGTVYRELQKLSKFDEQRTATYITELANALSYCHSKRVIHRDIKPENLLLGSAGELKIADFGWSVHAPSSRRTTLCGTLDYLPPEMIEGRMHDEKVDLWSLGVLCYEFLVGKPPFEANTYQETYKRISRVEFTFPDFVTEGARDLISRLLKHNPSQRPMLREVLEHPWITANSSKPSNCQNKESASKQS

[8] = target: T2, Transcription intermediary factor 1-alpha (Homo sapiens) (UniProt O15164)
T2 sequence (whole entry): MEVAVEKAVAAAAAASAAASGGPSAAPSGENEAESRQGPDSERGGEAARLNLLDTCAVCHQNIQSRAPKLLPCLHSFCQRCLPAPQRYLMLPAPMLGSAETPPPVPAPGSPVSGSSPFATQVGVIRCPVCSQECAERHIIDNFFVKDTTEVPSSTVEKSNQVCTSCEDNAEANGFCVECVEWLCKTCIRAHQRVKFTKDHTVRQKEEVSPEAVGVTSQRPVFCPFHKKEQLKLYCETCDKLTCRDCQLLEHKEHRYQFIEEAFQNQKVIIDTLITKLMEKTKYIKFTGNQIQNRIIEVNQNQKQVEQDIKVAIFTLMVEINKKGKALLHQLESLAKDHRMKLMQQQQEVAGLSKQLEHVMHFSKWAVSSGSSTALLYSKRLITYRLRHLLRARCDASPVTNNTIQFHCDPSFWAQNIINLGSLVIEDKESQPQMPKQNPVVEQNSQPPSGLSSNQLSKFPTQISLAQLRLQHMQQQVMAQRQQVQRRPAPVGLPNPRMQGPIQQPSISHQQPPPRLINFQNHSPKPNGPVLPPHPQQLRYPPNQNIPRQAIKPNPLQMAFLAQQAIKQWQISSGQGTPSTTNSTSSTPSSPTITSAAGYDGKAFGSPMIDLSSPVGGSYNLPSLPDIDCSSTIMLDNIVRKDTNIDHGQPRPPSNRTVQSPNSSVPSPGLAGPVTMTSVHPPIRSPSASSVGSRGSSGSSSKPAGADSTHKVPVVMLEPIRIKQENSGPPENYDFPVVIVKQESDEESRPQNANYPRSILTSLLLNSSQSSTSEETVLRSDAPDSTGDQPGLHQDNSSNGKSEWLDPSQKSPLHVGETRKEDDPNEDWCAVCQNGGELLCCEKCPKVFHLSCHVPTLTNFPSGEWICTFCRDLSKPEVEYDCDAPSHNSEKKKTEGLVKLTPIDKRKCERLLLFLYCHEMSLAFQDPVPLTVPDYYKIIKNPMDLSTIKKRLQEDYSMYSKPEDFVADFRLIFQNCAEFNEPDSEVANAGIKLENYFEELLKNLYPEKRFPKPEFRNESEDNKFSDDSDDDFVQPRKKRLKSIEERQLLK

Chain of Casein kinase I isoform delta (Homo sapiens) (P48730 whole entry, looked up, canonical isoform): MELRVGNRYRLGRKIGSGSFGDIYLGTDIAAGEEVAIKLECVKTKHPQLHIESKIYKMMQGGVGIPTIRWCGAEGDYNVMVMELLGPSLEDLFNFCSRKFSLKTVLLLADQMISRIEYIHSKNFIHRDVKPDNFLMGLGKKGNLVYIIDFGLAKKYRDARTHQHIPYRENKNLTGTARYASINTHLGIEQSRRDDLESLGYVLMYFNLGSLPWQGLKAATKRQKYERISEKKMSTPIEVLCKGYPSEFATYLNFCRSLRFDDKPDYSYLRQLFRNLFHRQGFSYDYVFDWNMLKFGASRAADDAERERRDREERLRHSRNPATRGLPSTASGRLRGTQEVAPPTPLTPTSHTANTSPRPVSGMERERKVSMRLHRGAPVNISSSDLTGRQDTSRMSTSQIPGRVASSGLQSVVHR
Chain of Tyrosine-protein kinase ABL1 (Homo sapiens) (P00519 whole entry): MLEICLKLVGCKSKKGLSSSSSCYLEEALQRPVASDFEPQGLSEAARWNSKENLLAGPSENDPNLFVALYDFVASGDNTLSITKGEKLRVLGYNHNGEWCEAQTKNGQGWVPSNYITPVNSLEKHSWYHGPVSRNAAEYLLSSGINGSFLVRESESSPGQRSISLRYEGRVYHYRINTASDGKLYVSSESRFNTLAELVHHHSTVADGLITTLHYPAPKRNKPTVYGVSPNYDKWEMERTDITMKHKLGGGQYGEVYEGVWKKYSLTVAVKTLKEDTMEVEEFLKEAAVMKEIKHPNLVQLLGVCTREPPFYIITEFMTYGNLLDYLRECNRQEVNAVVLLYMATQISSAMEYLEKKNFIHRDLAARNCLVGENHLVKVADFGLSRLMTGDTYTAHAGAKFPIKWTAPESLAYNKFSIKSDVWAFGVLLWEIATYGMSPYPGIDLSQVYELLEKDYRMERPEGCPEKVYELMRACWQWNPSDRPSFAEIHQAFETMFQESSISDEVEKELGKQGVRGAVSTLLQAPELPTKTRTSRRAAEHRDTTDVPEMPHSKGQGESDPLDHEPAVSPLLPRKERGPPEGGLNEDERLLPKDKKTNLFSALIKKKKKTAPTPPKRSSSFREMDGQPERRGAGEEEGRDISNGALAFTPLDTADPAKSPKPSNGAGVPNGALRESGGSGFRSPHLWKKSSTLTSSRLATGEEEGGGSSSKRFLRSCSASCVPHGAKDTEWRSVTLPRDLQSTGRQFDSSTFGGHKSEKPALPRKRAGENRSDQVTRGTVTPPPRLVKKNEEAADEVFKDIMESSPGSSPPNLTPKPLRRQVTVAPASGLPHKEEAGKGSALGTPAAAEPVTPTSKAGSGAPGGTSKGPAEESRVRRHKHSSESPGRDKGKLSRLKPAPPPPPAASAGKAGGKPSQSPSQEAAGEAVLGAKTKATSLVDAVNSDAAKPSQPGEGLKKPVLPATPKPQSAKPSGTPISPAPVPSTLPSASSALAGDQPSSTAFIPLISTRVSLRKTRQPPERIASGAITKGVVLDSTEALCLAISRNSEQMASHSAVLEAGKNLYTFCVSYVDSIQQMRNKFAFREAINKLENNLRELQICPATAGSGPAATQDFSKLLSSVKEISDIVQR

| SMILES | ΔTm [1] [°C] | ΔTm [2] [°C] | ΔTm [3] [°C] | ΔTm [4] [°C] | ΔTm [5] [°C] | ΔTm [6] [°C] | ΔTm [7] [°C] | ΔTm [8] [°C] |
| --- | --- | --- | --- | --- | --- | --- | --- | --- |
| Cc1ccc2[nH]c3c(c2c1)CCCC3C(N)=O (stereo unspecified) | 0.45 | -2.26 | 0.06 | -0.29 | -0.37 | 0.52 | -2.14 | -1.11 |
| O=c1[nH]c(N2CCC3(CC2)CN(CCO)c2cc(F)cc(F)c23)nc2c1CCCC2 | 0.43 | -3.2 | 0.1 | -0.13 | -1.32 | 0.22 | -0.79 | -1.21 |
| CN1CCN(c2cc(C(=O)Nc3ncc(SCc4cccc(C(F)(F)F)c4)s3)ccn2)CC1 | 3.36 | -0.44 | -0.22 | -0.03 | 0 | -0.59 | 0 | -2.66 |
| C[C@@H](Oc1ccc(S(C)(=O)=O)cc1C(=O)N1C[C@@H]2C[C@]2(c2cc(C(F)(F)F)on2)C1)C(F)(F)F | 0.62 | -3.24 | 0.09 | -0.17 | -0.39 | 0.07 | -2.51 | 0.43 |
| Cn1nc2c(=O)n(CC3(O)CCN(C(=O)C[C@H](c4ccccc4)C(F)(F)F)CC3)cnc2c1-c1ccc(CN)cc1 | 0.68 | -2.51 | 0.12 | -0.82 | -0.57 | 0.17 | -1.86 | -0.47 |
| Cc1nn2c(nc(O)c3cccnc32)c1C#N | 0.68 | -3.07 | 0.02 | -0.11 | -0.51 | 0.18 | -2.1 | 1.17 |
| CNCCCN1c2ccccc2CCc2ccccc21 | 0.08 | -2.59 | -0.16 | -0.01 | -1.29 | 0.06 | -1.87 | 0.96 |
| C=CCn1c(N[C@@H]2C[C@H](c3ccc(OCc4ccccc4)cc3)CN(C)C2)nc2cc[nH]c2c1=O | 0.69 | 0.73 | -0.03 | -0.36 | -0.88 | 0.13 | -1.6 | 0.04 |
| O=C(NO)c1cccc(C(=O)NCCc2ccccc2)c1 | 0.54 | -1.69 | 1.3 | 0.19 | -1.53 | 0.15 | -0.23 | -1.33 |
| COC(=O)CC(NC(=O)C(C)NC(=O)C(NC(=O)C(CC(=O)OC)NC(=O)C(NC(=O)OCc1ccccc1)C(C)C)C(C)C)C(=O)CF (stereo unspecified) (Cbz-VD(OMe)VAD(OMe)-CH2F; configuration not given here) | 0.15 | -1.13 | 0.27 | -0.22 | 0.19 | 0.29 | -1.87 | -0.97 |
| CCn1c(=S)[nH]c2cc3c(NCc4ccccc4N4CCC(CO)CC4)ncnc3cc21 | 0.75 | 4.86 | -0.14 | 0.33 | -0.82 | 0.17 | -1.92 | -0.23 |
| CN1CCN(c2nc(-c3ccc(C(=O)NC4(C(=O)NCC#N)CCCCC4)cc3)cs2)CC1 | 0.26 | -0.96 | 0.12 | -0.06 | -0.33 | -1.88 | -0.41 | -0.66 |
| COc1cc2c(cc1OC)[C@H]1C[C@@H](OC(=O)[C@@H](N)C(C)C)[C@H](CC(C)C)CN1CC2 | 0.26 | 1.87 | 0.58 | -0.31 | -0.94 | 0.3 | -1.54 | 0.19 |
| Cc1cc(Cn2c(=O)n(Cc3cnc(C)s3)c(=O)c3cc(S(=O)(=O)NC4(C)CC4)ccc32)n(C)n1 | 0.2 | -4.6 | 0.24 | 0.39 | -0.6 | 0.1 | -3.34 | -1.26 |
| CCOc1ccc2nc(-c3cccc(OCC(=O)NC(C)C)c3)nc(Nc3ccc(-c4cn[nH]c4)cc3)c2c1 | 0.09 | -0.68 | 0.3 | -1.4 | -0.35 | -2.16 | 0 | 0 |
| CC(C)(OCc1cc(-c2cccc(OC3CC3)c2)n(-c2ccccc2Cl)n1)C(=O)O | 0.39 | -3.91 | -0.19 | 0.08 | 0.42 | 0.09 | -2.34 | -0.77 |
| CCC(=O)N1CCOc2c(cc(-c3cc(OC)cc(OC)c3)cc2C(=O)N[C@H]2CCCN(C)C2)C1 | 0.72 | -0.15 | 0.57 | 0.5 | -1.27 | 0.1 | 0.01 | -2.74 |
| CCC(CC)N(CCN(C)C(=O)CCC(=O)O)Cc1cccc(C(=O)Nc2sc3c(c2C(=O)c2cnn(-c4ccc(Cl)c(C(F)(F)F)c4)c2)CCC(C)(C)C3)c1 | -0.27 | 1.72 | -0.99 | -8.05 | -4.31 | -1.59 | -8.72 | 1.42 |
| NS(=O)(=O)OC[C@H]1C[C@@H](Nc2ccnc3cc(-c4cccc(SC(F)(F)F)c4)nn23)[C@H](O)[C@@H]1O | 1.49 | 1.04 | 0.04 | 0.4 | -1.24 | 0.75 | -1.12 | 1.39 |
| CC(C)c1cc(C(=O)N2CC[C@@H](NC(=O)C3CC3)C2)[nH]n1 | 0.79 | -3.2 | 0.06 | -0.08 | -0.75 | 0.08 | -2.47 | 1.07 |
| CN1Cc2c(Cl)cc(Cl)cc2[C@H](c2cccc(S(=O)(=O)NCCOCCOCCNC(=O)NCCCCNC(=O)NCCOCCOCCNS(=O)(=O)c3cccc([C@@H]4CN(C)Cc5c(Cl)cc(Cl)cc54)c3)c2)C1 | -0.4 | -2.19 | -0.62 | -0.55 | -1.54 | 0 | -2.14 | -0.19 |
| CC1C(C#N)=C(N)OC2=C1C(=O)CC(c1cccc3ccccc13)C2 (stereo unspecified) | 0.3 | -2.09 | -0.28 | 3.72 | 4.85 | -2.01 | -0.97 | -1.61 |

Reference: ChEMBL document CHEMBL5724796, “Tm Shift (DSF) assay results for EUbOPEN Chemogenomics Library” (2024)
